Unmarked numbers belong to inactive results. Results filed as inconclusive are left out. Where a call stands in place of a potency, no number is given. The source made the active and inactive calls. Unless noted, the call rests on the fitted dose curve.
Key:
[1] = Nuclear factor erythroid 2-related factor 2/antioxidant responsive element (Nrf2/ARE) small molecule agonists: qHTS cell viability counter screen in human keratinocytes (AID 1919968; active means well fitted curve in the direction sought with a large enough effect in the repeat runs; an effect the other way counts as inactive or inconclusive; further: nearly all actives have a fitted effect of over 55% in size; further: potency means the concentration at half of the fitted maximal effect)
How it was run: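 Viability counter-screen: KeratinoSens reporter cells, DMSO-delivered compounds, 23 h at 37 C, CellTiter-Fluor fluorescence.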

[2] = Nuclear factor erythroid 2-related factor 2/antioxidant responsive element (Nrf2/ARE) small molecule agonists: luciferase reporter gene qHTS assay in human keratinocytes (AID 1919969); further: nearly all actives have a fitted effect of over 35% in size; further: potency means the concentration at half of the fitted maximal effect
[3] = target: KiSS-1 receptor (Homo sapiens) (UniProt Q969F8); assay: Human kisspeptin (KISS1R) small molecule agonists, calcium flux assay in KISS1R-HEK293 cells (AID 1920064; active means well fitted curve in the direction sought with a large enough effect in the repeat runs; an effect the other way counts as inactive or inconclusive)
Chain of KiSS-1 receptor (Homo sapiens) (Q969F8 whole entry, looked up): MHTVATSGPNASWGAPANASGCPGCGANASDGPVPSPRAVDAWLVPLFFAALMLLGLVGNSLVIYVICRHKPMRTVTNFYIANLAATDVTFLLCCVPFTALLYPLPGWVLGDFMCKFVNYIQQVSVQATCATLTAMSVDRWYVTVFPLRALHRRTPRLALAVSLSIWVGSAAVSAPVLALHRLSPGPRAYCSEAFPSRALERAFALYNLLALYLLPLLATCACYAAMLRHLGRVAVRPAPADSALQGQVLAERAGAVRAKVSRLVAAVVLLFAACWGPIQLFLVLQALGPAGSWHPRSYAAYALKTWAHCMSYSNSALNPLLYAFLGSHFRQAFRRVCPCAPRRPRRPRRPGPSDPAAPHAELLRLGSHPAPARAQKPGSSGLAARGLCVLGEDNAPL
How it was run: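 Intracellular calcium mobilization in KISS1R-HEK293 cells was recorded by fluorescence (Ex/Em 480/540) for 3 min following compound addition to cells pre-loaded 1 h with calcium dye.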

[4] = G protein-coupled receptor (GPCR) small molecule agonists, calcium flux assay: HEK293 wild type cell line counter screen (AID 1920065); further: potency means the concentration at half of the fitted maximal effect
How it was run: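 In this agonist-mode screen, ATP is the positive control and DMSO the vehicle. Cells grow 18 h before a 1 h dye incubation at 37 C; signal is taken at Ex/Em 480/540 over 3 min.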

[5] = p53 small molecule agonists, cell-based qHTS assay with human liver microsomes (AID 1963577)
How it was run: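 p53RE-bla reporter cells were pre-incubated 5 h at 37 C, then treated with compounds plus human liver microsomes (0.5 mg/mL final) and NADPH (0.5 mg/mL final) for 16 h at 37 C. Beta-lactamase activity was read by LiveBLAzer fluorescence after 2 h at room temperature.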

[6] = p53 small molecule agonists, cell-based qHTS assay with rat liver microsomes (AID 1963578)
How it was run: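 p53RE-bla cells were exposed to compounds together with rat liver microsomes (0.5 mg/mL final) and NADPH (0.5 mg/mL final) for 16 h at 37 C, then read by LiveBLAzer beta-lactamase fluorescence after 2 h at room temperature.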

[7] = p53 small molecule agonists, cell-based qHTS assay with human liver microsomes: qHTS cell viability counter screen (AID 1963579); further: nearly all actives have a fitted effect of over 45% in size
How it was run: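 p53RE-bla cells (4,000/well) were pre-incubated 5 h at 37 C, then given compounds in DMSO plus human liver microsomes (0.5 mg/mL final) and NADPH (0.5 mg/mL final) for 16 h at 37 C. Viability was read by CellTiter-Glo luminescence.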

[8] = p53 small molecule agonists, cell-based qHTS assay with rat liver microsomes: qHTS cell viability counter screen (AID 1963580); further: nearly all actives have a fitted effect of over 45% in size
How it was run: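 p53RE-bla HCT-116 cells were exposed 16 h at 37 C to compounds with rat liver microsomes (0.5 mg/mL) and NADPH (0.5 mg/mL). Viability was measured in the same wells as ATP content by CellTiter-Glo luminescence.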

[9] = p53 small molecule agonists, cell-based qHTS assay (AID 1963582; active means well fitted activation curve with a large enough effect in the signal ratio in the repeat runs, not every such curve was filed as active; the % refers to the signal ratio)
How it was run: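 Agonist activity was scored from beta-lactamase FRET fluorescence in p53RE-bla cells treated 16 h at 37 C with compounds in DMSO, substrate incubation being 2 h at room temperature.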

[10] = target: 5-hydroxytryptamine receptor 2A (Homo sapiens) (UniProt P28223); assay: 5-hydroxytryptamine receptor 2A (HTR2A) small molecule antagonists, cell-based qHTS assay (AID 1963586); further: nearly all actives have a fitted effect of over 45% in size
Chain of 5-hydroxytryptamine receptor 2A (Homo sapiens) (P28223 whole entry, looked up): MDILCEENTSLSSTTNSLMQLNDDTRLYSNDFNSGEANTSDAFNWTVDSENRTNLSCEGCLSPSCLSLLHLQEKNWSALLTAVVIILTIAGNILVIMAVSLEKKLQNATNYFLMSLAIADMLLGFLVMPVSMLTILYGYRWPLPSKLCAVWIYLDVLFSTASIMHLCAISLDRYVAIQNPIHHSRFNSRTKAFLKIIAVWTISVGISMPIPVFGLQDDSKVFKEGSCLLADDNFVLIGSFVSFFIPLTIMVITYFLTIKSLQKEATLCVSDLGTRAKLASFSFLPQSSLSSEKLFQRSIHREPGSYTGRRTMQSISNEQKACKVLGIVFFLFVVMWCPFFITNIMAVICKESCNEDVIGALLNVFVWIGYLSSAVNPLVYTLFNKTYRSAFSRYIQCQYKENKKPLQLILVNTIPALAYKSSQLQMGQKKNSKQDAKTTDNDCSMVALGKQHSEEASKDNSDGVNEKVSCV
How it was run: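 Antagonist-mode intracellular calcium assay: DOI (4 nM) added after 5 min compound pre-incubation at room temperature to dye-loaded HTR2A-CHO cells. Fluorescence followed for 3 min, sampled every second.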

[11] = target: 5-hydroxytryptamine receptor 2A (Homo sapiens) (UniProt P28223); assay: 5-hydroxytryptamine receptor 2A (HTR2A) small molecule agonists, cell-based qHTS assay (AID 1963587); further: nearly all actives have a fitted effect of over 30% in size; further: potency means the concentration at half of the fitted maximal effect
How it was run: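 CHO cells stably expressing human HTR2A, plated 18 h, loaded with calcium dye 1 h at 37 C. Agonist mode: compounds added and intracellular calcium fluorescence recorded kinetically for 2 min at 1 sec intervals.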

[12] = target: Muscarinic acetylcholine receptor M1 (Homo sapiens) (UniProt P11229); assay: Cholinergic receptor muscarinic 1 (CHRM1) small molecule antagonists, cell-based qHTS assay (AID 1963588); further: nearly all actives have a fitted effect of over 40% in size; further: potency means the concentration at half of the fitted maximal effect
Chain of Muscarinic acetylcholine receptor M1 (Homo sapiens) (P11229 whole entry, looked up): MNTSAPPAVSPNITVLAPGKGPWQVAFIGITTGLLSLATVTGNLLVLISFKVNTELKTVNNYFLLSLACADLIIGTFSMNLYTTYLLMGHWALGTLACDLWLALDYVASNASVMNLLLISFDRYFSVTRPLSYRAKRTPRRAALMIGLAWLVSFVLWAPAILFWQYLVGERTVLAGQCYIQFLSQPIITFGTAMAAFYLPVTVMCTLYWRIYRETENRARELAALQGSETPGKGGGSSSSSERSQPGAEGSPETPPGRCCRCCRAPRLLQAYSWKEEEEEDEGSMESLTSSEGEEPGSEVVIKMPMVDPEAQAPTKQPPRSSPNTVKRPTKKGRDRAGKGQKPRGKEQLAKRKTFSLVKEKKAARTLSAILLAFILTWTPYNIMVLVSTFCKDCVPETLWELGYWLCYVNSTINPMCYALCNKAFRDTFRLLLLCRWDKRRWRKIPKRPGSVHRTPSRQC
How it was run: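 CHRM1-CHO calcium-flux assay, antagonist mode. Cells were seeded 18 h, dye-loaded 1 h at 37 C and given compound for 5 min at RT, then acetylcholine was added at 50nM. FDSS fluorescence was read 3 min; 15 concentrations, three runs.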

[13] = target: Muscarinic acetylcholine receptor M1 (Homo sapiens) (UniProt P11229); assay: Cholinergic receptor muscarinic 1 (CHRM1) small molecule agonists, cell-based qHTS assay (AID 1963589); further: nearly all actives have a fitted effect of over 35% in size
How it was run: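 Stable CHRM1-CHO cells (human receptor) were incubated 18 h, dye-loaded for 1 h at 37 C and exposed to test compounds for agonist activity, with calcium-dependent fluorescence followed kinetically.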

[14] = cAMP Responsive Elements (CRE) small molecule agonists, cell-based qHTS assay (AID 1963590)
How it was run: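 FRET-based beta-lactamase readout (LiveBLAzer B/G, 2 h RT) quantified CRE activation in HEK 293T CRE-bla cells after 3 h treatment with DMSO-dissolved compounds.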

[15] = cAMP Responsive Elements (CRE) small molecule antagonists, cell-based qHTS assay (AID 1963591; active means well fitted inhibition curve with a large enough effect in the signal ratio in the repeat runs, not every such curve was filed as active; the % refers to the signal ratio)
How it was run: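 qHTS in CRE-bla HEK 293T cells: compound in DMSO, then 0.25 uM NKH477 (final), 3 h at 37 °C/5% CO2; beta-lactamase FRET read-out after 2 h substrate incubation.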

[16] = target: Beta-2 adrenergic receptor (Homo sapiens) (UniProt P07550); assay: Adrenergic beta2 receptor (ADRB2) small molecule antagonists, cell-based qHTS assay (AID 1963592); further: series mostly up to about 92 µM; nearly all actives have a fitted effect of over 50% in size
Chain of Beta-2 adrenergic receptor (Homo sapiens) (P07550 whole entry, looked up): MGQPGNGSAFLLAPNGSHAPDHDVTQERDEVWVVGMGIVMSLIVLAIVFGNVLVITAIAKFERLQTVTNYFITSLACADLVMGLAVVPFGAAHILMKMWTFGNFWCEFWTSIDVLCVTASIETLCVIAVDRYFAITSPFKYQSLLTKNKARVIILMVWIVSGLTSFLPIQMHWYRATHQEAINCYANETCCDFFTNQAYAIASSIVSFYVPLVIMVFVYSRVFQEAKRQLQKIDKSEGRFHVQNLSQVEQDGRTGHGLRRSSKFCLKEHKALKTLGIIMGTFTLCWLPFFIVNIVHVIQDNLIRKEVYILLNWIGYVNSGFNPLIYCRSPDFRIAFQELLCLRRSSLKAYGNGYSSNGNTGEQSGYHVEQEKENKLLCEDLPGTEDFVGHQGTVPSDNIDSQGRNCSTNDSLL
How it was run: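 Cells (CHO, stable ADRB2 overexpression) incubated 18-20hr at 37C; compounds added from DMSO; agonist mix (1nM isoproterenol, 100uM IBMX, 25uM Ro-20-1724) added; 0.5hr RT; d2-cAMP and anti-cAMP-cryptate added; 1hr RT; 665/615 nm read.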

[17] = target: D(2) dopamine receptor (Homo sapiens) (UniProt P14416); assay: Dopamine D2 receptor (DRD2) small molecule agonists, cell-based qHTS assay (AID 1963594); further: nearly all actives have a fitted effect of over 35% in size
Chain of D(2) dopamine receptor (Homo sapiens) (P14416 whole entry, looked up): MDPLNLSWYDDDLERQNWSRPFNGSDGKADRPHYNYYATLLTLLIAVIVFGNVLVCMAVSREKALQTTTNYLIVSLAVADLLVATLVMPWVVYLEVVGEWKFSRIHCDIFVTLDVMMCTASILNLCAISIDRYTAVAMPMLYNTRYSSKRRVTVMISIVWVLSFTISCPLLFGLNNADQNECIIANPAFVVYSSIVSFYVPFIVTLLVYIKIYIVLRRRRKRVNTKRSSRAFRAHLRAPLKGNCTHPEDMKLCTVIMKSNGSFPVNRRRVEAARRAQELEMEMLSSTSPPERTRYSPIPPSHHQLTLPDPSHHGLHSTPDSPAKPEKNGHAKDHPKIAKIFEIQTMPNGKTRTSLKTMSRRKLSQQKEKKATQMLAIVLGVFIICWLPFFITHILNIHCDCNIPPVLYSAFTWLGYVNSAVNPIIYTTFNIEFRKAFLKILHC
How it was run: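 HEK293 cells stably expressing human DRD2, pre-treated with PDE inhibitor Ro20-1724 (0.1 mM final) and compound 10 min at room temperature, then stimulated with NKH477 (200nM […]) for 30 min. cAMP read by HTRF (665/620 nm).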

[18] = target: D(2) dopamine receptor (Homo sapiens) (UniProt P14416); assay: Dopamine D2 receptor (DRD2) small molecule antagonists, cell-based qHTS assay (AID 1963595; active means well fitted inhibition curve with a large enough effect in the signal ratio in the repeat runs, with a control signal flat; the % refers to the signal ratio)
How it was run: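 HTRF cAMP read-out at 665 and 620 nm emission (340 nm excitation). Antagonist mode: compounds were tested against 12 nM quinpirole in DRD2-HEK293 cells, with 200 nM NKH477 raising cAMP and 0.1 mM Ro20-1724 blocking its breakdown.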

[19] = target: Beta-2 adrenergic receptor (Homo sapiens) (UniProt P07550); assay: Adrenergic beta2 receptor (ADRB2) small molecule agonists, cell-based qHTS assay (AID 1963593); further: potency means the concentration at half of the fitted maximal effect;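 on activation: CHO cells stably overexpressing human ADRB2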
How it was run: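 CHO cells stably over-expressing ADRB2 were plated overnight at 37C, then dosed with compounds plus a stimulation mix containing 100uM IBMX and 25uM Ro-20-1724 for 0.5hr at room temperature. cAMP was measured by HTRF competition, 1hr.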

[20] = p53 small molecule agonists, cell-based qHTS assay: qHTS cell viability counter screen (AID 1963581); further: nearly all actives have a fitted effect of over 45% in size
How it was run: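 Compounds are pinned onto HCT-116 p53RE-bla cells and left 16 h at 37 C. Following the reporter FRET read, ATP is quantified by CellTiter-Glo luminescence after 30 min at room temperature.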

Compound: CC(C)C(=O)Cl
- Potency [1]: inactive
- Potency [2]: inactive
- Potency [3]: inactive
- Potency [4]: inactive
- Potency [5]: inactive
- Potency [6]: inactive
- Potency [7]: inactive
- Potency [8]: inactive
- Potency [9]: inactive
- Potency [10]: inactive
- Potency [11]: inactive
- Potency [12]: inactive
- Potency [13]: inactive
- Potency [14]: inactive
- Potency [15]: inactive
- Potency [16]: inactive
- Potency [17]: inactive
- Potency [18]: inactive

Compound: COc1ccc2[nH]cc(CCN(C(C)C)C(C)C)c2c1
- Potency [1]: inactive
- Potency [2]: inactive
- Potency [3]: inactive
- Potency [4]: inactive
- Potency [5]: inactive
- Potency [6]: inactive
- Potency [7]: inactive
- Potency [9]: inactive
- Potency [12]: inactive
- Potency [13]: inactive
- Potency [14]: inactive
- Potency [16]: inactive
- Potency [19]: inactive
- Potency [17]: inactive
- Potency [18]: inactive

Compound: CC1(C)CN=C(NN=C(/C=C/c2ccc(C(F)(F)F)cc2)/C=C/c2ccc(C(F)(F)F)cc2)NC1
- Potency [1]: 12.2 µM (active)
- Potency [2]: inactive
- Potency [3]: inactive
- Potency [4]: inactive
- Potency [5]: inactive
- Potency [7]: inactive
- Potency [10]: inactive
- Potency [11]: inactive
- Potency [12]: inactive
- Potency [13]: inactive
- Potency [16]: inactive
- Potency [17]: inactive
- Potency [18]: inactive

Compound: O=S(=O)(C(Cl)(Cl)Cl)C(Cl)(Cl)Cl
- Potency [1]: 24.3 µM (active)
- Potency [2]: 8.63 µM (active)
- Potency [3]: inactive
- Potency [4]: inactive
- Potency [5]: inactive
- Potency [6]: inactive
- Potency [7]: inactive
- Potency [20]: inactive
- Potency [11]: 49 µM (active)
- Potency [12]: inactive
- Potency [13]: inactive
- Potency [15]: inactive
- Potency [16]: inactive
- Potency [19]: inactive
- Potency [18]: inactive

Compound: N#Cc1c(-c2ccc(Cl)cc2)[nH]c(C(F)(F)F)c1Br
- Potency [1]: 10.9 µM (active)
- Potency [2]: 9.69 µM (active)
- Potency [3]: inactive
- Potency [4]: 2.45 µM (active)
- Potency [5]: inactive
- Potency [6]: inactive
- Potency [7]: inactive
- Potency [20]: inactive
- Potency [11]: inactive
- Potency [12]: 16.8 µM (active)
- Potency [13]: inactive
- Potency [17]: inactive
- Potency [18]: inactive

Compound: C[C@H](N)[C@H](O)c1ccc(O)c(O)c1
- Potency [1]: inactive
- Potency [2]: inactive
- Potency [3]: inactive
- Potency [4]: inactive
- Potency [5]: inactive
- Potency [6]: inactive
- Potency [7]: inactive
- Potency [8]: inactive
- Potency [9]: inactive
- Potency [11]: inactive
- Potency [12]: inactive
- Potency [13]: inactive
- Potency [15]: inactive
- Potency [19]: 7.5 µM (active)
- Potency [17]: inactive

Compound: CCSC(=O)Cl
- Potency [1]: inactive
- Potency [2]: inactive
- Potency [3]: inactive
- Potency [4]: inactive
- Potency [5]: inactive
- Potency [6]: inactive
- Potency [7]: inactive
- Potency [20]: inactive
- Potency [9]: inactive
- Potency [11]: inactive
- Potency [13]: inactive
- Potency [14]: inactive
- Potency [15]: inactive
- Potency [16]: inactive
- Potency [17]: inactive
- Potency [18]: inactive

Compound: C[CH2][Hg][N]1C(=O)C2C(C1=O)C1(Cl)C(Cl)=C(Cl)C2(Cl)C1(Cl)Cl (stereo not given)
- Potency [1]: 5.17 µM (active)
- Potency [2]: 2.91 µM (active)
- activation [3]: 13.3% [at 15.8 µM]
- activation [4]: -0.0279% [at 11.8 µM]
- activation [5]: -12.1% [at 13.5 µM]
- activation [6]: -6.79% [at 13.6 µM]
- activity, negative = inhibition [10]: 14.2% [at 12.7 µM]
- Potency [11]: 10.4 µM (active)
- activity, negative = inhibition [12]: -14.4% [at 12.6 µM]
- activity change, negative = inhibition [16]: -18.8% [at 19 µM]
